Bioassay records (PubChem)
Pf growth 48h = P. falciparum growth inhibition at 48 hours (one generation). Potency, µM (titrated, usually from 28.7 µM), for the others: top-dose activity change, negative = inhibition, hits mostly inhibitors. 310,000 tested, 5.9% active. P. falciparum luciferase growth in erythrocytes, 48 h. AID 504832; further: on the % scale 0 is the no-effect control and ±100 the full control effect
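Luciferase-expressing parasites in RBCs, 2% Hct / 0.1% parasitemia final; RPMI 1640 + 0.5% Albumax; 37 C, 5% CO2, one generation; luminescence read-out, lower signal = inhibition.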
SARS PLP yeast = blocks SARS-CoV papain-like protease in a yeast assay; S. cerevisiae expressing SARS-CoV PLpro, growth rescue; Potency, µM (series often up to 32.9 µM), without a hit: at the highest dose activity, positive = growth rescue, usual class: activators; 330,000 tested, 0.19% active; AID 485353; calls by dose curve; further: 0% is about no effect; nearly all actives have a fitted effect of over 55% in size
Sm TGR block = inhibitors of Schistosoma mansoni thioredoxin glutathione reductase. purified TGR, DTNB reduction, TNB absorbance 405 nm. Potency, µM (titrated, usually from 114 µM), for the others: at the top dose activity change, negative = inhibition, hits mostly inhibitors. 360,000 tested, 3% active; further: on the % scale 0 is the no-effect control and ±100 the full control effect; nearly all actives have a fitted effect of over 60% in size
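First, TGR (20 nM dispensed) and NADPH were mixed with compound. Second, a 15 min room-temperature incubation followed. Third, further NADPH and then DTNB were added to start the reaction. Finally, TNB absorbance was monitored kinetically.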
Pf growth 96h = P. falciparum growth inhibition at 96 hours. P. falciparum luciferase reporter growth, 96 h. Potency, µM (highest dose often 28.7 µM), without a hit: at the top dose activity change, negative = inhibition, most hits filed as inhibitors. 320,000 tested, 6.9% active. AID 504834; further: on the % scale 0 is the no-effect control and ±100 the full control effect
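Luminescence readout: decreased luciferase signal marks inhibited growth of reporter-expressing P. falciparum in infected red cells (2% hematocrit, 0.05% parasitemia final), exposed to compound two generations (96 h, 37 C, 5% CO2).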
* marks the source's active call; other numbers are inactive results; i = inactive; ? = inconclusive; / = not tested or not shown; [ ] = another dose, or the depositor's remark. The list is not random: actives were taken first. Their share in the collection is about 12%. Unless noted, the call rests on the fitted dose curve; in most records, active means well fitted curve in the direction sought with a large enough effect; inconclusive means small, poorly fitted or top-dose-only effect, or another doubt; inactive means no such curve, though single readings can be large; an effect the other way counts as inactive or inconclusive. Potency means the concentration at half of the fitted maximal effect.

SMILES	Pf growth 48h	SARS PLP yeast	Sm TGR block	Pf growth 96h
Cc1ccc(NC(=O)CN2C(=O)CCc3cc(S(=O)(=O)N4CCOCC4)ccc32)cc1N(C)C	/	/	-16%	/
O=C(N/N=C/c1ccc(OCc2ccc(F)cc2)cc1)c1ccccc1	1.2µM*	-8%	-5%	-5%
CC(CCc1ccco1)NC(=O)CSc1cc(=O)n(C)c2ccccc12 (stereo not drawn)	50%	-4%	?	4.1µM*
Cc1sc2ncnc(N3CCC(C(=O)N(C)CC(=O)Nc4ccccc4Cl)CC3)c2c1C	?	1%	-13%	?
Cc1ccc(Nc2nc(NCC3CCCO3)nc(N)c2[N+](=O)[O-])cc1 (stereo not drawn)	-28%	-17%	4%	12µM*
Cc1sc2ncnc(SCC(=O)N3CCCC(C(F)(F)F)C3)c2c1C (stereo not drawn)	0%	3%	0%	-23%
CC(=O)Oc1ccc(C(=O)Nc2cccc(C(=O)c3cccc(NC(=O)c4ccc(OC(C)=O)cc4)c3)c2)cc1	-20%	-1%	-11%	24%
CC(=O)c1c(N2CCN(C)CC2)[nH]c(-c2ccccc2)nc1=S	1.7µM*	2%	-22%	116%
CCCOc1cccc(C2c3c(oc4ccc(F)cc4c3=O)C(=O)N2CCCN2CCOCC2)c1 (stereo not drawn)	/	/	2%	/
COc1cccc(C(=O)NC(=S)Nc2ccccc2N2CCCCC2)c1	7.4µM*	?	5%	?
O=c1c2ccccc2nc(COc2ccccc2)n1/N=C/c1ccc(O)c(O)c1	?	-1%	-6%	?
C/C(=N\NC(=O)C1CCCC1)c1ccc(Cl)c(Cl)c1	1%	2%	-4%	251%
O=C(N/N=C/c1ccco1)c1ccc(OCc2ccccc2)cc1	?	0%	-7%	-43%
Cc1cc(C)c2c(n1)SCC(=O)N2CC(=O)Nc1cccc(C)c1C	/	/	5%	/
Cc1csc2nc(O)c(C(=O)NCC3CCCO3)c(=O)n12 (stereo not drawn)	?	7%	-2%	-4%
O=C(Nc1nc2c(s1)CCCC2)c1ccc(Br)o1	107%	-15%	1%	46%
Cc1cccc(C(=O)Nc2cccc(OCc3cc(=O)n4ccccc4n3)c2)c1	/	/	-2%	/
CN(C)C(=O)CCc1ccc2c3c([nH]c2c1)[C@]1(CCc2ccccc2)[C@@H](C(=O)N2CCCCC2)C[C@H](CC(=O)NCCCn2ccnc2)C(=O)N1CC3	/	-22%	/	/
COc1ccc(C(=O)NC(=S)NCc2ccco2)cc1Br	?	2%	50µM*	?
CC(=O)c1cccc(NC(=S)NC2CC2)c1	0%	?	40µM*	?
O=C(NCc1ccc(F)cc1)c1cc2n(n1)CCCN(Cc1ccc(F)cc1)C2=O	/	/	-10%	/
Cc1ccc(S(=O)(=O)N2CCN(Cc3cc(=O)n4ccccc4n3)CC2)c(C)c1	?	-2%	-28%	?
CC(=O)N(c1ccc(Cl)cc1)c1cn(C(C)=O)c2ccccc12	-2%	0%	7%	-22%[5.75 µM]
COc1ccccc1NC(=S)N1CCCCCC1	27%	0%	-15%	-3%
Cc1onc(-c2c(Cl)cccc2Cl)c1C(=O)N1CCc2ccccc2C1	10µM*	0%	-1%	7.4µM*
SMILES	Pf growth 48h	SARS PLP yeast	Sm TGR block	Pf growth 96h
CCOC(=O)N1CCN(Cc2nc3c(c(=O)n(C)c(=O)n3C)n2Cc2cccc(C)c2)CC1	/	6%	10%[11.4 µM]	?
COc1ccc(-c2nn(C)c3sc(C(=O)N4CCN(c5cc(Cl)ccc5C)CC4)cc23)cc1OC	/	/	-1%	/
O=C(CSc1ccccc1)NCc1ccc2c(c1)CCN2C(=O)c1ccc(F)cc1	/	/	-7%	/
Cc1cccc(NC(=O)C2CCC(CNS(=O)(=O)c3ccc(Br)s3)CC2)c1 (stereo not drawn)	/	/	1%	/
CCOC(=O)c1c(NC(=O)CN2CCCCC2)sc(C)c1C	-19%	0%	/	-7%
Cc1ccc(C(=O)COC(=O)c2ccncc2)cc1[N+](=O)[O-]	24%	-3%	-4%	9.3µM*
COC(=O)C/C=C/[C@@H](C)[C@@H](/C=N/OC[C@H]1O[C@H](c2ccccc2)C=C[C@@H]1Oc1ccc(OC)cc1)OC	-67%	3%	-24%	?
COc1ccc(-c2nc(C#N)c(NCc3ccc(F)cc3)o2)cc1OC	?	4%	24%	/
CCn1nc(C)c(CCN(C)C(=O)Nc2cc(Cl)ccc2C)c1C	/	/	7%	/
CCCCNC(=O)CSc1cc(=O)n(C)c2ccccc12	11%	3%	3%	0.21µM*
N#CCCn1nc(-c2ccc([N+](=O)[O-])cc2)cc1Nc1ccccc1NC(=O)C(F)(F)F	10µM*	-5%	4%	10µM*
CCc1ccc(NC(=O)C2CCN(S(=O)(=O)c3cnc[nH]3)CC2)cc1	?	-5%	-1%	13µM*
CNc1nc(N)c([N+](=O)[O-])c(NCC2CCCO2)n1 (stereo not drawn)	2.1µM*	0%	5%	-3%
Cc1ccc(Cl)c(NC(=O)CSc2n[nH]c(=O)n2C2CC2)c1Cl	-1%	-5%	-1%	?
CCN(CC)c1ccc(/C=C/c2ccc3ccc(OC)cc3[n+]2CC)cc1	1.9µM*	-12%	0%	-4%
CC(=O)c1c(C)nn(-c2ccccc2)c1C	0%	0%	20%	8%
C/C=C\C=C/C(=O)Nc1cccc(C2=NOC3(C2)C[C@H](C(N)=O)N(C(=O)c2ccc(OC)cc2)C3)c1 (stereo partly drawn)	?	3%	1.8µM*	?
CC1=CC(C)(C)N(S(=O)(=O)c2ccc(C)cc2)c2ccc(C)cc21	/	-28%	-22%	10µM*
CCOc1ccc(NS(=O)(=O)c2csc(C(N)=O)c2)cc1	1.9µM*	1%	9%	1%
COc1cccc(OCc2nnc(SCC(=O)NNC(=O)C3CCCCC3)n2C)c1	-8%	1%	6%	13µM*
CCOc1cc2[nH]c(=O)n(CCCCC(=O)N3CCCCCC3)c(=O)c2cc1OCC	5.2µM*	19%	8%	10%
O=C(Cn1c(=O)n(Cc2nc(-c3ccccc3)no2)c(=O)c2cc3c(cc21)OCO3)Nc1cccc(C(F)(F)F)c1	/	/	4%	/
COc1ccc(CN(C)CC(=O)Nc2ccccc2C(F)(F)F)cc1	2%	5%	-16%	-23%
O=C(Nc1ccncc1)c1ccc(Cl)c(S(=O)(=O)N2CCCCC2)c1	?	-8%	-5%	1.9µM*
O=C(Nc1ccc(F)c(S(=O)(=O)N2CCOCC2)c1)C1CCCCC1	13µM*	2%	-2%	?
COc1ccc(CNC(=O)c2ccc(Cl)c(S(=O)(=O)N3CCOCC3)c2)cc1OC	?	-3%	-17%	?
O=C(Nc1cnn(C23CC4CC(CC(C4)C2)C3)c1)c1cc(-c2ccccc2)on1	10µM*	4%	-8%	/
CCc1cccc(NC(=O)CN2C(=O)COc3ccc(S(=O)(=O)N4CCC(C)CC4)cc32)c1	/	/	13%	/
